From PubChem BioAssay (Tox21) come the findings set out here.

Values joined by “and” are separate entries in the source; they are usually repeats but may differ in a detail not shown here. Equal values may be shown once. Results filed as inconclusive are left out. More than one record can exist for a structure, and the calls need not agree. Active and inactive are the calls of the source. Unless noted, calls follow the shape of the dose curve; as a rule, active = well fitted curve in the direction sought with a large enough effect in the repeat runs; inconclusive = weak or mixed curves; inactive = no such curve, though single readings can be large; an effect the other way counts as inactive or inconclusive.

A short description of assay [1]: qHTS assay for small molecule agonists of the p53 signaling pathway (AID 651631; calls by dose curve; also: nearly all actives have a fitted effect of over 15% in size; also: potency is read from the fitted curve at half-maximal effect). The settings on record: HCT-116 p53RE-bla reporter, beta-lactamase FRET ratio, 16 h; series mostly up to 73.3 µM. The method, boiled down:
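Quantitative high-throughput format: 4,000 p53RE-bla HCT-116 cells/well, 5 h pre-incubation, 16 h compound exposure at 37 °C, 2 h room-temperature substrate step, fluorescence intensity measured.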

Assay [2] is described as follows: qHTS assay for small molecules that induce genotoxicity in human embryonic kidney cells expressing luciferase-tagged ATAD5 (AID 651632). Also: nearly all actives have a fitted effect of over 15% in size. Also: potency is read from the fitted curve at half-maximal effect. The settings on record: HEK293T ATAD5-luciferase induction, 16 h; series mostly up to 83.3 µM. The method, boiled down:
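Luminescence read-out: after 16 hr compound exposure at 37C, ATAD5-luciferase HEK293T cells received Amplite, 30 min RT, then CCD imaging. A rise in signal marks genotoxic stress.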
On the technique in general: In qHTS, concentration-response curves come from the screen itself.

Assay [3] in a line: qHTS assay for small molecules that induce genotoxicity in human embryonic kidney cells expressing luciferase-tagged ATAD5 - cell viability (AID 651634; calls by dose curve; also: nearly all actives have a fitted effect of over 25% in size; also: potency is read from the fitted curve at half-maximal effect). The settings on record: HEK293T ATAD5-luc cells viability, CellTiter-Fluor, 15.5 h; series mostly up to 83.3 µM. The gist of the method: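 HEK293T ATAD5-luc cells, 2,000/well; compound 15.5 hr, 37C/5% CO2; CellTiter-Fluor 30 min, 37C; fluorescence read.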

Assay [4] in a line: qHTS assay for small molecule disruptors of the mitochondrial membrane potential (AID 720635). Also: potency is read from the fitted curve at half-maximal effect. The note with it: HepG2 mitochondrial membrane potential, Mito-MPS dye ratio; series mostly up to 83.2 µM. The method, boiled down: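 Mitochondrial membrane potential tracked with Mito-MPS dye, red aggregates (ex 540/em 590 nm) against green monomers (ex 490/em 535 nm). Compound treatment 1 hr at 37C, dye 30 min in HepG2.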

A short description of assay [5]: qHTS assay to test for compound auto fluorescence at 590 nm (red) in HepG2 cells (AID 720674). The settings on record: HepG2 autofluorescence, red 540/590 nm, 1 h; series mostly up to 91.3 µM. The gist of the method:
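We screened compounds on adherent HepG2 cells, incubating them for an hour at 37 C in 5% CO2 before reading emission at 590 nm under 540 nm excitation; values reflect equivalence to Rose Bengal sodium fluorescence.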

The nature of assay [6]: qHTS assay to test for compound auto fluorescence at 535 nm (green) in HepG2 cells (AID 720675). The settings on record: green autofluorescence 485/535 nm, 1 h; series mostly up to 91.3 µM.
Assay [7] in a line: qHTS assay to test for compound auto fluorescence at 460 nm (blue) in HEK293 cells (AID 720678). The note with it: blue autofluorescence 405/460 nm; series mostly up to 91.3 µM. The gist of the method: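 Intrinsic compound fluorescence is recorded in live HEK293 cultures after overnight incubation at 37C, 5% CO2, using excitation 405 nm and emission 460 nm. Values are referenced to triamterene.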

A short description of assay [8]: qHTS assay for small molecule disruptors of the mitochondrial membrane potential - cell viability (AID 720634; calls by dose curve; also: nearly all actives have a fitted effect of over 20% in size; also: potency is read from the fitted curve at half-maximal effect). The note with it: HepG2 viability, ATP luminescence (CellTiter-Glo), 1 h; series mostly up to 83.2 µM. The method, boiled down: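 Luminescence from CellTiter-Glo (ATP content) gave viability in HepG2 cells, read in the same wells as the MMP dye assay after 1 hr compound exposure at 37 C.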

Assay [9] can be described thus: qHTS assay to test for compound auto fluorescence at 590 nm (red) in HEK293 cells (AID 720679). The settings on record: red autofluorescence 540/590 nm; series mostly up to 91.3 µM. The method, boiled down:
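Red autofluorescence, HEK293 cells: 2,000 cells/well; attach 4-5 hr 37C; add 23 nL cpd or DMSO; incubate o/n 37C 5% CO2; read Ex540/Em590; Rose Bengal sodium reference.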

Assay [10] can be described thus: qHTS assay for small molecule agonists of the p53 signaling pathway - cell viability (AID 651633; calls by dose curve; also: nearly all actives have a fitted effect of over 30% in size; also: potency is read from the fitted curve at half-maximal effect). The note with it: p53RE-bla HCT-116 viability, ATP luminescence, 16 h; series mostly up to 83.3 µM. The method, boiled down:
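Viability counter-read: CellTiter-Glo luminescence (30 min, room temperature) in the same p53RE-bla plates. These plates had been exposed to compounds for 16 h at 37 C.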
% is scaled to controls: 0 for no effect and ±100 for the full control effect.

With `C=CC(C)(CCC=C(C)C)OC=O` (configuration not stated), the Potency entry in [1], in assay [2], in assay [3], in assay [4], in [5] and in assay [6] was “inactive” in each case. Also, the Potency entry in assay [7] was “inactive”.
As for `CCOC(=O)NNc1ccc(N(CC)CC(C)O)nn1` (configuration not stated), the Potency result in assay [1], in assay [2], in [3], in assay [8], in assay [5] and in [6] was “inactive” in each case. Besides, the Potency entry in assay [7] and in assay [9] was “inactive” in each case.
Consider `C#C[C@]1(OC(C)=O)CC[C@H]2[C@@H]3CCC4=C/C(=N/O)CC[C@@H]4[C@H]3CC[C@@]21CC`, for which the Potency in assay [1] is 33.5 µM (active); in assay [3] it was 18.8 µM (active); in [8], 10.6 µM (active); in [4] it was 13.3 µM (active). Further, the Potency entry in assay [2], in [5], in assay [6], in assay [7] and in assay [9] was “inactive” in each case.
Consider `CC(C)=CCC1=C(O)c2ccccc2C(=O)C1=O`, for which the Potency is 1.53 µM (active) in [1], 54.2 µM (active) in [3], 54.2 µM (active) in assay [8] and 24.2 µM (active) in assay [4]. For the same molecule, the Potency result in assay [2] and in [7] was “inactive” each time.
Consider `CCCCC/C=C\C/C=C\CCCCCCCC(=O)O`, for which the Potency result in [1] is “inactive and 68.6 µM (active)”. For the same molecule, the Potency result in assay [2], in assay [3], in assay [8], in [4], in [5] and in assay [6] was “inactive” in each case. For the same molecule, the Potency result in [7] and in assay [9] was “inactive” each time.
In the case of `CC(CO)Oc1ccccc1` (configuration not stated), the Potency entry in assay [1], in [2], in assay [3], in assay [8], in [6] and in [7] was “inactive” throughout.
Consider `O=c1[nH]c2ccccc2n1CCCN1CCN(C(c2ccccc2)c2ccccc2)CC1`, for which the Potency result in assay [1], in assay [2], in [10], in assay [8], in assay [5] and in [6] was “inactive” throughout. Also, the Potency entry in [7] and in assay [9] was “inactive” each time.
In the case of `OC1CCCc2ccccc21` (configuration not stated), the Potency entry in [1], in assay [2], in [10], in assay [3], in assay [5] and in assay [7] was “inactive” each time. In addition, in assay [9], the Potency entry is “inactive”.
On to `CCC(=O)OC(=O)CC`, for which the Potency result in assay [1], in [2], in assay [3], in [8], in assay [5] and in assay [6] was “inactive” in each case. In addition, in assay [7], the Potency result is “inactive”.
With `NC[C@H]1O[C@H](O[C@H]2[C@H](O[C@@H]3O[C@H](CO)[C@@H](O)[C@H]3O)C(O)[C@H](N)C[C@@H]2N)[C@H](N)[C@@H](O)[C@@H]1O` (some centres not stated), the Potency result in assay [1], in assay [2], in assay [3] and in [8] was “inactive” each time. Further, the fluorescence, % of fluorescein control in assay [6] is 0.155% [at 18.6 µM] (inactive). Moreover, in [7], the fluorescence, % of triamterene was -0.0357% [at 18.6 µM] (inactive). The fluorescence, % of fluorescent control in [9] is 0.971% [at 18.6 µM] (inactive).
On to `O=C(O)c1ccc2cc(C(=O)O)ccc2c1`, for which the Potency result in assay [2], in assay [10], in [3], in assay [8], in assay [4] and in assay [5] was “inactive” throughout. The Potency entry in assay [6] and in [7] was “inactive” throughout.
On to `COc1cc(/C=C/c2ccccc2)oc(=O)c1`, for which the Potency entry in [1], in assay [10], in [3], in assay [8], in assay [5] and in assay [7] was “inactive” in each case. For the same molecule, the Potency result in [9] is “inactive”. Besides, the Potency in assay [4] was 71 µM (active).
Take `Cl[Si](Cl)(c1ccccc1)c1ccccc1`: the Potency result in [2], in assay [10], in assay [3], in [8], in [5] and in assay [6] was “inactive” throughout. In addition, the Potency result in assay [7] and in [9] was “inactive” each time. The Potency in assay [4] was 5.57 µM (active).
As to `CCC(C)(CCC(C)C)C(=O)[O][Sn]([CH3])([CH3])[O]C(=O)C(C)(CC)CCC(C)C` (configuration not stated), the Potency result in assay [1], in assay [2], in [3], in assay [5], in assay [6] and in assay [7] was “inactive” each time.
`CC(C)(C)c1csc(-c2cc3cc(OCc4ccccc4CC(=O)O)ccc3o2)n1`: the Potency result in assay [2], in [5], in assay [6], in assay [7] and in assay [9] was “inactive” throughout. In addition, the Potency in [10] is 15.4 µM (active); in assay [3], 24.3 µM (active); in assay [8], 61.1 µM (active); in assay [4], 4.86 µM (active).
With `C=CCCC(=O)/C=C/C1C(C)=CCCC1(C)C` (configuration not stated), the Potency entry in [2], in assay [10], in assay [3], in assay [8], in assay [5] and in assay [6] was “inactive” in each case. The Potency result in [7] and in assay [9] was “inactive” each time. For the same molecule, in assay [4], the Potency is 61.1 µM (active).
Consider `CCCCCCCCCCCC(=O)OCC(C)OC(=O)CCCCC(=O)O` (configuration not stated), for which the Potency entry in assay [2], in assay [10], in [3], in [8], in [4] and in assay [5] was “inactive” in each case. In addition, the Potency result in assay [6], in [7] and in assay [9] was “inactive” in each case.
For the molecule `COc1cc2nc(N3CCN(C(=O)c4ccco4)CC3)nc(N)c2cc1OC`, the Potency in assay [1] is 13.3 µM (active). Moreover, the Potency entry in [10], in [8], in [4], in [6], in assay [7] and in assay [9] was “inactive” in each case.
Take `Cc1cccc(C(=O)O)c1O`: the Potency result in [2], in [10], in assay [3], in assay [8], in assay [4] and in assay [5] was “inactive” each time. Besides, the Potency entry in assay [6], in [7] and in assay [9] was “inactive” throughout.
As to `CC(CCc1ccccc1)NCC(O)c1ccc(O)c(C(N)=O)c1` (configuration not stated), the Potency result in [1], in assay [2], in assay [3], in assay [4], in [6] and in assay [7] was “inactive” throughout. Also, the Potency result in [9] was “inactive”.
On to `CNC(=O)c1ccccc1Sc1ccc2c(/C=C/c3ccccn3)n[nH]c2c1`, for which the Potency in [1] was 0.75 µM (active); in assay [2], 0.237 µM (active); in assay [3], 13.3 µM (active); in assay [4], 2.37 µM (active). Besides, the Potency result in assay [5], in assay [7] and in assay [9] was “inactive” throughout.
